Laboratory results: PubChem BioAssay (Tox21)
Inconclusive results are not listed. Calls of active or inactive are those of the source. Unless noted, calls come from the whole dose curve.

What was measured:
[1] = qHTS assay to identify small molecule antagonists of the sonic hedgehog signaling (Shh) pathway (AID 1259369); note: nearly all actives have a fitted effect of over 45% in size; note: potency is the fitted concentration of half-maximal effect
Procedure, shortened: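 Cells are plated and held 4hr at 37 C, compounds (DMSO) are pinned in, conditioned medium is added to stimulate the pathway, and after 24hr luciferase reagent is added for 30min before luminescence is read.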

[2] = qHTS assay to identify small molecule agonists of the androgen receptor (AR) signaling pathway in the presence of an antagonist - cell viability counter screen (AID 1259379; active = well fitted curve in the direction sought with a large enough effect in the repeat runs; an effect the other way counts as inactive or inconclusive; note: nearly all actives have a fitted effect of over 25% in size; note: potency is the fitted concentration of half-maximal effect;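 for activity change, negative = cytotoxicity: MDA-kb2 human breast cancer cells carrying an MMTV luciferase reporter; series mostly up to about 92 µM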)
Procedure, shortened: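 Cytotoxicity is assessed by CellTiter-Fluor in MDA-kb2 cells carrying an MMTV-driven luciferase reporter. Cells receive 3.0uM nilutamide plus compounds at 15 concentrations and incubate 16 hr at 37C without CO2 before fluorescence reading.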

[3] = qHTS assay to identify small molecule agonists of the estrogen receptor beta (ER-beta) signaling pathway - cell viability counter screen (AID 1259380; active = well fitted curve in the direction sought with a large enough effect in the repeat runs; an effect the other way counts as inactive or inconclusive; note: nearly all actives have a fitted effect of over 30% in size; note: potency is the fitted concentration of half-maximal effect)
Procedure, shortened: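 Cytotoxicity is measured in parallel with the reporter screen: after 16 hr compound exposure at 37C and a 2 hr LiveBLAzer step, CellTiter-Glo is added to the same ER-beta-UAS-bla HEK293T wells and luminescence read after 30 min.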

[4] = qHTS assay to identify small molecule antagonists of the estrogen receptor beta (ER-beta) signaling pathway - cell viability counter screen (AID 1259382; active = well fitted curve in the direction sought with a large enough effect in the repeat runs; an effect the other way counts as inactive or inconclusive; note: series mostly up to about 92 µM; nearly all actives have a fitted effect of over 55% in size)
Procedure, shortened: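 Cytotoxicity counter screen multiplexed with the beta-lactamase antagonist assay: GripTite HEK293T ER-beta-bla cells were treated 16 hr with test chemicals in the presence of 1nM 17-beta-estradiol, and viability was measured by CellTiter-Glo.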

[5] = qHTS assay to identify small molecule agonists or antagonists of the thyroid stimulating hormone receptor (TSHR) signaling pathway - wild type cell line counter screen (AID 1259384)
Procedure, shortened: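 Wild-type HEK293 cells were plated 18 h at 37 C/5% CO2, pin-dosed with compound plus Ro20-1724 medium, held 30 min at room temperature, then given cAMP-d2 and anti-cAMP-cryptate; fluorescence was read after 1 h. Fifteen concentrations, triplicate.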

[6] = target: Thyrotropin receptor (Homo sapiens) (UniProt P16473); test: qHTS assay to identify small molecule antagonists of the thyroid stimulating hormone receptor (TSHR) signaling pathway (AID 1259385); note: nearly all actives have a fitted effect of over 20% in size; note: potency is the fitted concentration of half-maximal effect
Procedure, shortened: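 TSHR-HEK293 cells were plated and held 18 h at 37C/5% CO2, then given compound plus Ro20-1724 and stimulated with TSH at 1.5 ng/mL final. After 30 min at room temperature, cAMP was detected with cAMP-d2/anti-cAMP-cryptate (1 h) by fluorescence.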

[7] = target: Androgen receptor (Homo sapiens) (UniProt P10275); test: qHTS assay to identify small molecule agonists of the androgen receptor (AR) signaling pathway in the presence of an antagonist (AID 1259381); note: nearly all actives have a fitted effect of over 15% in size; note: potency is the fitted concentration of half-maximal effect
Procedure, shortened: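 Agonist-mode confirmation screen: human MDA-kb2 cells stably expressing luciferase under an MMTV promoter bearing AR and GR response elements, co-treated with 3.0uM nilutamide (final). Luminescence measured after 16hr compound incubation.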

[8] = target: Estrogen receptor beta (Homo sapiens) (UniProt Q92731); test: qHTS assay to identify small molecule antagonists of the estrogen receptor beta (ER-beta) signaling pathway (AID 1259378; active = well fitted inhibition curve with a large enough effect in the signal ratio in the repeat runs, not every such curve was filed as active; the % refers to the signal ratio)
Procedure, shortened: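 ER-beta-UAS-bla HEK293T (GripTite) cells in 2% charcoal-stripped FBS medium were preincubated 6 hr at 37C, dosed with compound, then stimulated with 1 nM E2 (final) for 16 hr; beta-lactamase reporter read by B/G FRET fluorescence after 2 hr substrate loading.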

[9] = target: Estrogen receptor (Homo sapiens) (UniProt P03372); test: qHTS assay to identify small molecule agonists of the estrogen receptor alpha (ER-alpha) signaling pathway in the presence of an antagonist (AID 1259383); note: top concentration of the series differs between compounds; nearly all actives have a fitted effect of over 15% in size
Procedure, shortened: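 Agonist-mode confirmation in the presence of the ER antagonist ICI-182,780 at 10.0nM final. Breast-derived VM7Luc4E2 reporter cells were exposed to compounds for 22hr, and ERE-driven luciferase was quantified by luminescence.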
% is set by controls: 0 for no effect and ±100 for the full control effect.

Chain of Estrogen receptor beta (Homo sapiens) (Q92731 whole entry, looked up): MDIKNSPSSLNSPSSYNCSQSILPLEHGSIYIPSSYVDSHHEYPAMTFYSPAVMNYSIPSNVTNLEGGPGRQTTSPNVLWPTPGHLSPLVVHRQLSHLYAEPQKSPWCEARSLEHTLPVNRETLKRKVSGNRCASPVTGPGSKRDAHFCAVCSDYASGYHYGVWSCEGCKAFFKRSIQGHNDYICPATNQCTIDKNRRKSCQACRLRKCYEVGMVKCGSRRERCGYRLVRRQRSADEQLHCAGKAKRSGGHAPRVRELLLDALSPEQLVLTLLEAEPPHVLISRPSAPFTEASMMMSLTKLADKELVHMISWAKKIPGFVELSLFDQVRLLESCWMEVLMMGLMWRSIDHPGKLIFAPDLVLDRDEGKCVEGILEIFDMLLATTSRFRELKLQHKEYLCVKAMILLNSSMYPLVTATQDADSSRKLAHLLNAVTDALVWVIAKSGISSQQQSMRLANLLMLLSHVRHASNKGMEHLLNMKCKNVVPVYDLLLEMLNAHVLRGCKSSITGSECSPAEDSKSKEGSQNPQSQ
Chain of Estrogen receptor (Homo sapiens) (P03372 whole entry, looked up): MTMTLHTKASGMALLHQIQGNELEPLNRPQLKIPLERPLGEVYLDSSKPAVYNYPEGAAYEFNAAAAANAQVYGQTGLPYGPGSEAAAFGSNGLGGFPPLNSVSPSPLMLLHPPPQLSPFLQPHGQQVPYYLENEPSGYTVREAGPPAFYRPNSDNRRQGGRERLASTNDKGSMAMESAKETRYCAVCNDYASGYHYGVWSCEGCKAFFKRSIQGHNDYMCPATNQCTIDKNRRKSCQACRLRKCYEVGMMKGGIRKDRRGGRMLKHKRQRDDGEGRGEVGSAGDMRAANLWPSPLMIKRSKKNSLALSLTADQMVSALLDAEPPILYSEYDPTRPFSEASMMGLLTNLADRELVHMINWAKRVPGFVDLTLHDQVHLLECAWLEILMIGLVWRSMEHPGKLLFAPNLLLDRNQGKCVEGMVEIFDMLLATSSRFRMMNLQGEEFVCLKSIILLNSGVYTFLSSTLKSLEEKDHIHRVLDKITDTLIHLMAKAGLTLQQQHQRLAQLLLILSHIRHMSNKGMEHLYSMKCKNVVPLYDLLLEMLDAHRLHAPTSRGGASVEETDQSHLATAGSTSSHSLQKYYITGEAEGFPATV
Chain of Androgen receptor (Homo sapiens) (P10275 whole entry, looked up): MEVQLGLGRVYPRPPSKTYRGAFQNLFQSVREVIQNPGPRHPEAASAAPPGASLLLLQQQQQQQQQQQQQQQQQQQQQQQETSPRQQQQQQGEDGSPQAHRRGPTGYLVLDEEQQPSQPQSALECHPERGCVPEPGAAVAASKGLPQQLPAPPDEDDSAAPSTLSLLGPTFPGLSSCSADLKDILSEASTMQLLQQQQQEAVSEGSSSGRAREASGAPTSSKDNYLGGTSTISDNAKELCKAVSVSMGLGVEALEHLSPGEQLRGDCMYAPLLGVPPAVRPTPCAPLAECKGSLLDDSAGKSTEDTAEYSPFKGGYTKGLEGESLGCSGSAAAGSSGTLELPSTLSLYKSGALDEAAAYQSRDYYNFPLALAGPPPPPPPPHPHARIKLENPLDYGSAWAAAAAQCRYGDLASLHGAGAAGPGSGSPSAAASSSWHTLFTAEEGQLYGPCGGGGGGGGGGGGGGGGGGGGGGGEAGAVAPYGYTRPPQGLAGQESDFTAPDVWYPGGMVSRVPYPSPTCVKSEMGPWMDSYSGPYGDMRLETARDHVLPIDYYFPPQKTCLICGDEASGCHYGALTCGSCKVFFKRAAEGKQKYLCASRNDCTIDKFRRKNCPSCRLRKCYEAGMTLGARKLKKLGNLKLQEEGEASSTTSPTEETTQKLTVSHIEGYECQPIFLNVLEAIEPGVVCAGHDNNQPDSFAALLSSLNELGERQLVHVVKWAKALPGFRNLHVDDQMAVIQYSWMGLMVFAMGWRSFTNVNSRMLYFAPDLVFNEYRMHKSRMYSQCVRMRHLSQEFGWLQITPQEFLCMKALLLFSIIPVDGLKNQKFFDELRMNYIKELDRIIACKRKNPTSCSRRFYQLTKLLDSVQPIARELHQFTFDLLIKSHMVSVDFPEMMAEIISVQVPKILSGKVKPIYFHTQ
Chain of Thyrotropin receptor (Homo sapiens) (P16473 whole entry, looked up): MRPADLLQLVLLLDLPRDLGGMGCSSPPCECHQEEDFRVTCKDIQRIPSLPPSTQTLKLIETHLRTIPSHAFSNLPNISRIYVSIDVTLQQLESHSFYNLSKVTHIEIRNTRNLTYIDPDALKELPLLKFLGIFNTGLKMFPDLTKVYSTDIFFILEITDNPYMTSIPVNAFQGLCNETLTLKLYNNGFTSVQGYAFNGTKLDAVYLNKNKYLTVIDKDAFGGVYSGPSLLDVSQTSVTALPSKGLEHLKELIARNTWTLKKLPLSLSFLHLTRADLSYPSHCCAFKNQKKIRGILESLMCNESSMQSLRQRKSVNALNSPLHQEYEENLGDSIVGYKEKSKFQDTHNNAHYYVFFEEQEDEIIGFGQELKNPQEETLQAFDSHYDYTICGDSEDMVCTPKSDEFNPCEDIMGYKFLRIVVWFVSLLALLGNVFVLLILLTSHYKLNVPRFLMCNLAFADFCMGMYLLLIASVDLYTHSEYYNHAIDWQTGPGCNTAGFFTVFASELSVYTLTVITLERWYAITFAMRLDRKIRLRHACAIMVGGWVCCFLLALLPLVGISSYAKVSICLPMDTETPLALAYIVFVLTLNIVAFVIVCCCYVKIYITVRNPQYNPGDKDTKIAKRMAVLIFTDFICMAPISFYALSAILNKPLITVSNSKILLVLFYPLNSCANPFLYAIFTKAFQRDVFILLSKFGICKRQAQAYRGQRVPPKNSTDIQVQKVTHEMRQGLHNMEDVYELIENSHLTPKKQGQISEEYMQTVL

CC(C)O.CC(C)O.CCOC(=O)/C=C(\C)O.CCOC(=O)/C=C(\C)O.[Ti]
inactive: Potency [1] | Potency [2] | Potency [3] | Potency [4] | Potency [5] | Potency [6]

CCCCCCCCCc1ccc(OCCOCCO)cc1
inactive: Potency [7] | Potency [5]
active: Potency [1] 8.1 µM | Potency [2] 5.74 µM | Potency [3] 20.4 µM | Potency [6] 25.6 µM

COc1cc(C(=O)OCCCN2CCCN(CCCOC(=O)c3cc(OC)c(OC)c(OC)c3)CC2)cc(OC)c1OC
active: Potency [1] 6.68 µM | Potency [3] 23.7 µM
inactive: Potency [8] | Potency [7] | Potency [9] | Potency [5] | Potency [6]

O=CC1CC=CCC1 (stereo unspecified)
inactive: Potency [1] | Potency [2] | Potency [3] | Potency [7] | Potency [4] | Potency [9] | Potency [5] | Potency [6]

NS(=O)(=O)c1ccc(N2CCCCS2(=O)=O)cc1
inactive: Potency [1] | Potency [2] | Potency [3] | Potency [7] | Potency [4] | Potency [9] | Potency [5] | Potency [6]

CCCCCCCC/C=C\CCCCCCCC(=O)OCC
inactive: Potency [1] | Potency [2] | Potency [3] | Potency [4] | Potency [5] | Potency [6]

CC[N+](C)(CC)CCOC(=O)C(O)(c1ccccc1)C1CCCCC1 (stereo unspecified)
inactive: Potency [1] | Potency [2] | Potency [3] | Potency [4] | Potency [9] | Potency [5] | Potency [6]

CN(C)c1ccc(CCO)cc1
inactive: Potency [1] | Potency [2] | Potency [3] | Potency [4] | Potency [9] | Potency [5] | Potency [6]

CC(COCCO)OCCO (stereo unspecified)
inactive: Potency [1] | Potency [2] | Potency [3] | Potency [7] | Potency [4] | Potency [5] | Potency [6]

O=S(c1cc(Cl)cc(Cl)c1O)c1cc(Cl)cc(Cl)c1O
inactive: Potency [2] | Potency [7] | Potency [9] | Potency [5] | Potency [6]
active: Potency [1] 21.1 µM | Potency [3] 29.8 µM

O=C(NCCO[N+](=O)[O-])c1cccnc1
inactive: Potency [1] | Potency [2] | Potency [3] | Potency [4] | Potency [5] | Potency [6]

C[C@@H]1C[C@H]2[C@@H]3CCC4=CC(=O)C=C[C@]4(C)[C@@]3(F)[C@@H](O)C[C@]2(C)[C@@]1(O)C(=O)COC(=O)c1ccncc1
inactive: Potency [1] | Potency [2] | Potency [4] | Potency [9] | Potency [5]
active: Potency [3] 29.8 µM | Potency [7] 0.0067 µM

CC1=CC=C(C(C)C)CC1
inactive: Potency [1] | Potency [2] | Potency [3] | Potency [4] | Potency [9]

Cc1ccc(C(C)OC(=O)C2(C)CCC(C(=O)O)C2(C)C)cc1 (stereo unspecified)
inactive: Potency [1] | Potency [2] | Potency [3] | Potency [4] | Potency [5] | Potency [6]

CC(=O)OC[C@H]1O[C@@H](n2ncc(=O)[nH]c2=O)[C@H](OC(C)=O)[C@@H]1OC(C)=O
inactive: Potency [1] | Potency [2] | Potency [7] | Potency [9] | Potency [5] | Potency [6]
active: Potency [3] 1.33 µM

C/C=C/C(=O)CC
inactive: activity change, negative = cytotoxicity [2] 0.797% [at 19 µM] | activity change, negative = cytotoxicity [3] 5.9% [at 19 µM] | activity change, negative = cytotoxicity [4] 2.99% [at 19 µM] | Potency [9] | cAMP activity change [5] -0.0314% [at 18.9 µM, hits give high values] | activity change, negative = inhibition [6] 0.568% [at 19 µM]
active: Potency [1] 5.9 µM

C=CC(=O)OCCOc1ccccc1
active: Potency [1] 61.1 µM
inactive: Potency [8] | Potency [2] | Potency [5] | Potency [6]

COS(=O)(=O)C(F)(F)F
inactive: Potency [8] | Potency [2] | Potency [9] | Potency [5] | Potency [6]
active: Potency [1] 14.3 µM

COCCCN1CCC(NC(=O)c2cc(Cl)c(N)c3c2OCC3)CC1
inactive: Potency [1] | Potency [2] | Potency [3] | Potency [4] | Potency [5] | Potency [6]

O=C(O)c1ccco1
inactive: Potency [1] | Potency [2] | Potency [3] | Potency [4] | Potency [9] | Potency [5] | Potency [6]

C=CC(=O)OCCOCCOC(=O)C=C
inactive: Potency [9] | Potency [5] | Potency [6]
active: Potency [1] 4.88 µM | Potency [2] 61.4 µM | Potency [3] 24.4 µM

O=C(c1ccc(F)cc1)C1CCN(CCn2c(=S)[nH]c3ccccc3c2=O)CC1
inactive: Potency [1] | Potency [2] | Potency [7] | Potency [5] | Potency [6]

CC(=O)[O][Al]
inactive: Potency [1] | Potency [2] | Potency [4] | Potency [5]

ClCCOCCOCCCl
inactive: Potency [1] | Potency [2] | Potency [9] | Potency [5] | Potency [6]
